This is part of a sample that, as a whole, favours compounds with a hit. Of some 83,000 tested, about 20% had one in any assay.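 How to read the values: 0–100, growth inhibition (40 = 60% inhibited); 0, no net growth; -100 to 0, cell death (-40 = 40% of starting cells died; -100 = all dead).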 Values without a mark were called inactive. Activity calls are given as the source filed them. How the source made its calls: active means growth percent below 10; inactive means the rest.
system: HL-60(TB) leukemia; assay: NCI-60 one-dose screen, 48 h (100 = growth as untreated, 0 = no growth, -100 = all killed); details: 10 µM unless noted

Structure (SMILES) | growth
CCCN=C1NC(=O)/C(=C/c2nc(-c3ccc(OC)cc3)n3ccccc23)S1 | 79.8%
CCOC(=O)C1=C(C)NC(SCc2nnc(-c3ccc(Cl)cc3)o2)=NC1c1ccc(Cl)cc1Cl (stereo not given) | -6.39% (active)
C#Cc1cccc(Nc2nc3cc([N+](=O)[O-])ccc3nc2Nc2ccc(O)cc2)c1 | 4.42% (active)
CN1CCCN(CCNc2nccc(-c3c(-c4cccc(O)c4)nc4sccn34)n2)S1(=O)=O | 69.2%
Cc1ccc(NC(=O)c2nc(S(C)(=O)=O)oc2-c2ccc(F)cc2)cc1Nc1ccc2ncn(C)c(=O)c2c1 | 46.5%
O=C(NS(=O)(=O)c1ccccc1)n1cc(-c2ccncc2)c(-c2cc(O)cc(Cl)c2)n1 | 103%
CCN1CCN(c2ccc(Nc3cc(-c4cccnc4Nc4c(Cl)c(OC)cc(OC)c4Cl)ncn3)cc2)CC1 | 56%
CC(C)OC(=O)Nc1cc(F)ccc1F | 94.7%
CC(=O)C1CC(C)CCC1C(C)C (stereo not given) | 58.7%
CCC1NC(=O)c2cc(S(N)(=O)=O)c(Cl)cc2N1 (stereo not given) | 120%
CC[C@]1(O)C[C@@H]2CN(CCc3c([nH]c4ccccc34)[C@@](C(=O)OC)(c3cc4c(cc3OC)N(C)[C@H]3[C@@](O)(C(=O)OC)[C@H](OC(=O)CCCBr)[C@]5(CC)C=CCN6CC[C@]43[C@@H]65)C2)C1 | -21.2% (active)
COc1cc(NCc2ccccc2O)c2ncccc2c1 | 51%
CCCCCC#CC1OC23CCCCC2C(C#N)(C(=N)O3)C1(C#N)C#N (stereo not given) | 81%
S=C1CCCC(=S)N1 | 101%
O=S(=O)(N=C1C(Cl)=C(Cl)C(=NS(=O)(=O)c2ccccc2)C(Cl)=C1Cl)c1ccccc1 | 48.5%
COC(=O)C(Cc1ccccc1)NC(=O)c1ccc(NC(=O)c2[nH]c(C)c(Cl)c2Cl)c(OC(C)C)c1 (stereo not given) | 99.7%
CNC(=O)NCC1OC(n2cnc3c(NC(=O)Nc4ccccc4)ncnc32)C2OC(=O)CC12 (stereo not given) | 82.7%
O=C(CCCSc1nc(-c2ccccc2)cc(-c2ccc(Cl)cc2)n1)NO | -15.8% (active)
CC1=C(C(=O)Nc2ccccc2)C(c2ccc3c(c2)OCCO3)NC(=O)N1 (stereo not given) | 106%
CCCc1c(CC)c(=N)c2ccccc2n1C | 32.7%

Structure (SMILES) | growth
CC(C)c1[nH]nc2c(NCc3ccc(-c4ccccn4)cc3)nc(SCCN)nc12 | -24.4% (active)
O=[N+]([O-])c1cccc(N=NNc2cccc([N+](=O)[O-])c2)c1 | 79.9%
O=C(C[P+](c1ccccc1)(c1ccccc1)c1ccccc1)c1ccccc1 | 93.1%
CC/C(=N/NC(N)=O)c1ccccc1 | 101%
COc1ccc(C2CC(c3cnccn3)=NN2)cc1OC (stereo not given) | 46.5%
C[n+]1ccccc1C[n+]1ccccc1 | 90.9%
Cc1ccc(/C=C(/C#N)n2nnc3cccc(F)c32)cc1 | -18.2% (active)
CCCC(=O)Oc1ccc2ccccc2c1 | 98.5%
O=C(COc1ccc(/C=C2\Cc3ccc(Cl)cc3C2=O)cc1)Nc1nc2ccccc2s1 | 117%
CCOC(=O)CO | 83.5%
O=C(/C(=C(\C(=O)c1ccccc1)c1ccccc1)c1ccccc1)c1ccccc1 | -1.48% (active)
Cc1nc2ccccc2c(/C=C/c2ccccc2)c1C(=O)/C=C/c1ccccc1 | 23.1%
O=C(Cn1nnc([N+](=O)[O-])n1)c1ccccc1 | 38%
CC[C@@H](C(=O)[C@H](C)[C@H](O)[C@@H](C)[C@H]1O[C@H]([C@@H](CC)C(=O)N(CC)CC)CC[C@H]1C)C1O[C@]2(C=C[C@@H](O)[C@]3(CC[C@@](C)([C@H]4CC[C@](O)(CC)[C@H](C)O4)O3)O2)[C@H](C)C[C@@H]1C (stereo not given in full) | -28.8% (active)
CC(C)n1cc2c(N)ncnc2n1 | 101%
CC(C)c1ncc([N+](=O)[O-])n1C | 118%
CC(C)C[C@H](C(=O)O)N(C)C(=O)[C@@H]1CCCN1C(=O)[C@H](C)OC(=O)[C@H](CCC(N)=O)NC(=O)[C@@H]1CCC(=O)N1 | 85.8%
CC1O[C@@H](OC2[C@H](OC(=O)/C=C/c3ccc(O)c(O)c3)C(COC3O[C@H](C)C(O)C(O)[C@@H]3O)O[C@@H](OCCc3ccc(O)c(O)c3)[C@H]2O)[C@@H](O)C(O)[C@H]1O (stereo not given in full) | 103%
O=C1c2ccccc2C(=O)c2cc(Cn3c[n+](Cc4ccc5ccccc5c4)c4ccccc43)ccc21 | -49.2% (active)
O=C1OC(=O)C2C1C1(Cl)C(Cl)=C(Cl)C2(Cl)C2C(=O)OC(=O)C21 (stereo not given) | 98%

— PubChem BioAssay (NCI)
